Assay results reported in PubChem BioAssay (Tox21).
Results filed as inconclusive are left out. Where a call stands in place of a potency, no number is given. The source made the active and inactive calls. Calls follow the shape of the dose curve; as a rule, active = well fitted cell-killing curve with a large enough effect in the repeat runs; inconclusive = weak or mixed curves; inactive = flat fitted curve, though single readings scatter.
Potency is read from the fitted curve at half-maximal effect.

Assay: qHTS RealTime-Glo MT Cell Viability Assay in HepG2 cells - 24 hour (AID 1224867); also: nearly all actives have a fitted effect of over 50% in size
Details: RealTime-Glo luminescence; series mostly up to 76.8 µM
Description: U.S. Tox21 Program National Center for Advancing Translational Sciences [NCATS] NIH Chemical Genomics Center [NCGC] U.S. Environmental Protection Agency [EPA] National Institutes of Environmental Health Sciences [NIEHS] National Toxicology Program [NTP] U.S. Food and Drug Administration [FDA] Tox21 Assay Overview: Measure of cell viability is critical in the cell-base assay. Analysis of cell viability is necessary for the characterization of cell responses to cytotoxic drugs and environmental stress. A RealTime-Glo MT Cell Viability Assay to monitor cell viability in real time of continues cell culture during 40 hours of compound treatment was used to screen Tox21 10K library compounds in HepG2 cells. The RealTime-Glo MT Cell Viability Assay is a nonlytic, homogeneous, bioluminescent method to measure cell viability in real time using a simple, plate-based method. The assay involves adding NanoLuc luciferase and a cell-permeant prosubstrate to cells in culture. Viable cells reduce the proprietary prosubstrate to generate a substrate for NanoLuc luciferase. This substrate diffuses from cells into the surrounding culture medium, where it is rapidly used by the NanoLuc Enzyme to produce a luminescent signal. The signal correlates with the number of viable cells, making the assay well suited for cytotoxicity studies.
Tox21 Assay Protocol Summary: The mixture of HepG2 cell suspension and reagents were dispensed at 600cells/6 ul/well in 1536-well tissue culture treated black solid bottom plates using a Multidrop dispenser. After the assay plates were incubated at a 37 C/5% CO2 incubator for 5 hours, 23 nL of compounds dissolved in DMSO, positive and negative controls was transferred to the assay plate by a pintool work station. The plates were incubated at 37 C for 40 hours. The luminescence intensity were measured at 0h, 8h, 16h, 24h, 32h and 40h time points using ViewLux plate reader during compound treatment.
With O=C1O[C@H]([C@@H](O)CO)C(O)=C1O the Potency was “inactive”.
With CCCCC1(COC(=O)CCC(=O)O)C(=O)N(c2ccccc2)N(c2ccccc2)C1=O the Potency was “inactive”.
With CCOc1ccc(NC(C)=O)cc1 the Potency was “inactive”.
With O=c1[nH]cc(F)c(=O)[nH]1 the Potency was “inactive”.
In the case of COc1ccc2cc(S(=O)(=O)N[C@H](CC(=O)N[C@H](Cc3ccc(CN4[C@H](C)CCC[C@@H]4C)cc3)C(=O)N(C)C(C)C)c3ccc4c(c3)OCO4)ccc2c1, the Potency is reported as 52 µM (active).
With CCCCCCc1ccc(O)cc1O the Potency was “inactive”.
With O=C(O)CC(O)C(=O)O (stereo not given) the Potency was “inactive”.
In the case of COc1ccc(C(Cl)=C(c2ccc(OC)cc2)c2ccc(OC)cc2)cc1, the Potency is reported as “inactive”.
With CC/C(=C(\c1ccccc1)c1ccc(OCCN(C)C)cc1)c1ccccc1 the Potency was 38.9 µM (active) [middle of 4 runs].
In the case of CN[C@H]1CC[C@@H](c2ccc(Cl)c(Cl)c2)c2ccccc21, the Potency is reported as 23.9 µM (active).
For CNNCc1ccc(C(=O)NC(C)C)cc1, the Potency was “inactive”.
With CCCCC(CC)C(=O)O (stereo not given) the Potency was “inactive”.
In the case of Cc1ncc([N+](=O)[O-])n1C, the Potency is reported as “inactive”.
With CCCCNC(=O)NS(=O)(=O)c1ccc(C)cc1 the Potency was “inactive”.
In the case of O=C(Nc1ncc([N+](=O)[O-])s1)c1cccs1, the Potency is reported as “inactive”.
With Nc1ccc(O)c([N+](=O)[O-])c1 the Potency was “inactive”.
In the case of NS(=O)(=O)c1cc2c(cc1Cl)NCNS2(=O)=O, the Potency is reported as “inactive”.
For CCc1nc(N)nc(N)c1-c1ccc(Cl)cc1, the Potency was “inactive”.
For COc1cccc(O)c1O, the Potency was “inactive”.
In the case of OC[C@H]1O[C@H](O[C@]2(CCl)O[C@H](CCl)[C@@H](O)[C@@H]2O)[C@H](O)[C@@H](O)[C@H]1Cl, the Potency is reported as “inactive”.
In the case of CS(=O)(=O)OCCCCOS(C)(=O)=O, the Potency is reported as “inactive”.
For C/C=C/C=C/C(=O)O, the Potency was “inactive”.
For CN(C)CCOC(c1ccccc1)c1ccccc1, the Potency was “inactive”.
For NC(=O)c1cccnc1, the Potency was “inactive”.
In the case of CCN(Cc1c(F)cccc1Cl)c1c([N+](=O)[O-])cc(C(F)(F)F)cc1[N+](=O)[O-], the Potency is reported as “inactive”.
With C=CCc1ccc(O)c(OC)c1 the Potency was “inactive”.
In the case of CC(C)NCC(O)c1ccc(O)c(O)c1 (stereo not given), the Potency is reported as “inactive”.
With COc1ccc(OC(F)(F)F)cc1CN[C@H]1CCCN[C@H]1c1ccccc1 the Potency was 54.9 µM (active).
With Cc1cc(C)nc(NS(=O)(=O)c2ccc(N)cc2)n1 the Potency was “inactive”.
For O=C1NC(=O)C(c2ccccc2)(c2ccccc2)N1, the Potency was “inactive”.
In the case of CC(C)c1c(C(=O)Nc2ccccc2)c(-c2ccccc2)c(-c2ccc(F)cc2)n1CC[C@@H](O)C[C@@H](O)CC(=O)O, the Potency is reported as “inactive”.
In the case of Oc1ccccc1, the Potency is reported as “inactive”.
For C1=CC2C3C=CC(C3)C2C1 (stereo not given), the Potency was “inactive”.
With O=C1c2c(O)cccc2Cc2cccc(O)c21 the Potency was “inactive”.
With Nc1ccc([N+](=O)[O-])cc1O the Potency was “inactive”.
In the case of C=C(C)C(=O)OCC(C)O (stereo not given), the Potency is reported as “inactive”.
In the case of Nc1c2c(nc3ccccc13)CCCC2, the Potency is reported as “inactive”.
In the case of CC(=O)CCC(=O)O, the Potency is reported as “inactive”.
For CCOC(N)=O, the Potency was “inactive”.
With O=C1NS(=O)(=O)c2ccccc21 the Potency was “inactive”.
